Bioassay records from PubChem.
This excerpt belongs to a sample that is enriched for hits.
Dicer processing – inhibitors of human Dicer processing of pre-microRNA; AID 1347074; hit rate 6% among 47,000; Q9UPY3; z-score at 25 µM; cat-ELCCA pre-miR-21 Dicer processing, chemiluminescence; hits give high values; in the data active = z-score above about 3, passing the limit was not always enough;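 note: plate controls were vehicle for no effect and no enzyme for full effect; higher signal means more uncleaved substrate so more Dicer inhibition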
Target sequence (Q9UPY3 whole entry, looked up): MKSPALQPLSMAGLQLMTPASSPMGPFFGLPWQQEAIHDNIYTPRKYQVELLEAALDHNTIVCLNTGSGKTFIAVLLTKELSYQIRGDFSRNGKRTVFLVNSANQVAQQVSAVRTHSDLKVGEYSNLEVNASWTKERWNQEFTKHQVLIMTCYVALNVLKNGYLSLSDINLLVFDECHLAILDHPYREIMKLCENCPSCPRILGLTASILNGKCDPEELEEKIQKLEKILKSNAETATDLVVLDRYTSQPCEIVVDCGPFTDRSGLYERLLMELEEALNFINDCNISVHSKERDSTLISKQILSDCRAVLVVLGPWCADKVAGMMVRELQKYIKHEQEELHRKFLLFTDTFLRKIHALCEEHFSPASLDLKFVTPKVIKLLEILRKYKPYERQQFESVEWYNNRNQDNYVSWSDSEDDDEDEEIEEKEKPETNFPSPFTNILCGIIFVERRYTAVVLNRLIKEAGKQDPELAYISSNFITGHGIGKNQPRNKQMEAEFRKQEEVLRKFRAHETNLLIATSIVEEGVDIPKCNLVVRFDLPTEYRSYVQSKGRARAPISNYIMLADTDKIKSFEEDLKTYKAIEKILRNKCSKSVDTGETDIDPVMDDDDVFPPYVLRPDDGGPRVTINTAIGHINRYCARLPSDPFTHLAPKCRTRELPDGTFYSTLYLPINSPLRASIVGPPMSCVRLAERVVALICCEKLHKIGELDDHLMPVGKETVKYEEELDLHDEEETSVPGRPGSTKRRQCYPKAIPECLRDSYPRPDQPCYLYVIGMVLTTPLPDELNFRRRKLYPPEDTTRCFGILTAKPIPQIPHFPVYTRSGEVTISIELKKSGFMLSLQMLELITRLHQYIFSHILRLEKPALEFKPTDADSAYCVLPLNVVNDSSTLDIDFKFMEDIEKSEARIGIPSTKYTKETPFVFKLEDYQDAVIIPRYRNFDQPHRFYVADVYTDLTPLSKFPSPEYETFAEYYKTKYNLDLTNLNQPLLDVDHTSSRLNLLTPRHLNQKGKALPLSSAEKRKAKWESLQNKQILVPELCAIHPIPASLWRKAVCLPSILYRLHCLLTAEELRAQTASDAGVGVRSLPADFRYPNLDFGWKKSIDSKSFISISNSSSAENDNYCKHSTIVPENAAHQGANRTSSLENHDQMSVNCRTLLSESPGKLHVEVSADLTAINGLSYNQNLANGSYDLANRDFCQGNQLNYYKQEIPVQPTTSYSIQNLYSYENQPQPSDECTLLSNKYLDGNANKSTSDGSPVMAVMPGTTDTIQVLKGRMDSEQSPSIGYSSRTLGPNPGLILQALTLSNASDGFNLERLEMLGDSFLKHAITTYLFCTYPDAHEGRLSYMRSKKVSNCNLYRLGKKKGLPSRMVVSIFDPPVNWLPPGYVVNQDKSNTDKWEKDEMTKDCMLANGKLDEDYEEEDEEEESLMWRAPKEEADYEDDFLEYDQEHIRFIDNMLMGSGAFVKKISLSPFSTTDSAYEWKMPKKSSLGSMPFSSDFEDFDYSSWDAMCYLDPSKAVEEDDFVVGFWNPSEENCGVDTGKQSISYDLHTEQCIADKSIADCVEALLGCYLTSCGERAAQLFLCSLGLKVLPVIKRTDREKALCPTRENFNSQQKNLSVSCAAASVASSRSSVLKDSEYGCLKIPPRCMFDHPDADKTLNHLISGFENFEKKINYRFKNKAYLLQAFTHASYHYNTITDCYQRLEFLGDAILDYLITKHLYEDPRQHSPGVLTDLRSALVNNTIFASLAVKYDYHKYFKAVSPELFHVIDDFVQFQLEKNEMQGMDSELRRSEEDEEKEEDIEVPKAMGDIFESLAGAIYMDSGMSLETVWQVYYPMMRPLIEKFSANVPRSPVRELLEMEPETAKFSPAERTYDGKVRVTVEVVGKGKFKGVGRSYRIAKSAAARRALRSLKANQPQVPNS
Starred values were filed as active, the others as inactive.

SMILES	Dicer processing
Cc1ccc(S(=O)(=O)Nc2ccc3oc4ncccc4c(=O)c3c2)cc1	18
COc1ccc(CNCc2cc(OC)ccc2OC)cc1	1.3
Cc1cc2c(cc1C)NC(c1ccc(O)cc1)C1=C(CC(C)(C)CC1=O)N2 (stereo not given)	0.46
O=C(O)COc1ccc(/C=C/c2nc(-c3ccccc3O)n(-c3ccccc3)n2)cc1	1.3
O=C1SC(Nc2ccccc2F)C(=O)N1c1ccccc1 (stereo not given)	3.4*
CC1=C(C(=O)OC2CCCC2)C(c2cccc(O)c2)C2=C(CC(c3cccs3)CC2=O)N1 (stereo not given)	1.7
CCCNC(=O)NNC(=O)C(C)n1nnc(N2CCOCC2)n1 (stereo not given)	1.1
Cc1ccc(NNC(=O)c2ccc(F)cc2F)cc1Cl	-5.7
C/C(=N\O)c1ccn(S(=O)(=O)c2ccc(Cl)cc2)c1	0.09
CCn1c(SCCOc2ccc(OC)cc2)nc2ccccc21	-1.9
CCOC(=O)c1cnc(C(F)(F)F)nc1Oc1ccccc1	0.7
O=C(O)Cn1nnc(-c2ccccc2F)n1	1.5
Cc1cc(F)ccc1S(=O)(=O)Nc1ccc2oc(=O)sc2c1	7.8*
c1ccc(N2CCN(c3nc4ccccc4[nH]3)CC2)nc1	3.5*
O=S(=O)(NNc1c(Cl)cccc1Cl)c1ccc(Cl)c(Cl)c1	2.1
CCCN=c1ssc(=O)n1CCC	1.5
CC(C)(C)C(=O)O/N=C(\N)COc1ccc(Cl)cc1Cl	-2.7
O=C(Nc1csc(C(F)(F)F)c1-c1ccccc1)C(Cl)(Cl)Cl	-0.5
CCOC(=O)C1=C(C)N(c2ccccc2)C(=O)C1	2
CSc1ccc(CN2CCN(S(C)(=O)=O)CC2)cc1	3.1*
CC(C)Nc1nc(NC(C)C)nc(Oc2ccc(=O)[nH]n2)n1	-0.82
S=c1c2ccccc2[nH]c2ccccc12	-5.3
COc1ccc(-c2nc(-c3ccc(Cl)cc3)no2)cc1	4.2*
c1ccc2c(c1)N=C(NNC1=Nc3ccccc3SC1)CS2	3.8*
CCOc1ccc2nc(SC3CC(=O)N(c4cc(OC)ccc4OC)C3=O)sc2c1 (stereo not given)	0.17
SMILES	Dicer processing
O=S(=O)(c1ccc(-c2ccccc2)cc1)N1CCSC1c1ccccc1 (stereo not given)	3.8*
COc1cccc(Nc2ncnc3cc(-c4ccccc4)sc23)c1	1.8
COc1cccc(C(=O)CN2C(=O)/C(=C/c3ccco3)N=C2c2ccccc2)c1	1.2
Cc1nnc2sc(-c3cccc(N)c3)nn12	-0.5
CC(C)OC(=O)CSc1nc2ccccc2[nH]1	-0.48
Cn1cc(C(=O)O/N=C(\N)c2ccc(C(C)(C)C)cc2)c(C(F)(F)F)n1	1.2
CC1(C)Cc2nc3sc4c(N5CCOCC5)ncnc4c3cc2CO1	1.8
C=CCOC(=O)C1=C(C)NC2=C(C(=O)CC(C)(C)C2)C1c1ccccc1OC (stereo not given)	0.3
Cc1ccc(C(=O)CSc2n[nH]c(-c3ccco3)n2)cc1C	-0.82
COc1ccc(/C(O)=C2\C(=O)C(=O)N(CCCn3ccnc3)C2c2ccc(Cl)cc2)cc1 (stereo not given)	0.06
CCCCCC(=O)O/N=C(\C)c1ccn(S(=O)(=O)c2ccc(Cl)cc2)c1	-1
O=C(/C=C(\O)c1ccccc1)C(=O)/C=C(\O)c1ccccc1	1.1
c1cc(-c2nc3ccccc3[nH]2)nc(-c2nc3ccccc3[nH]2)c1	-0.51
Cn1c(=O)c2c(c3ccccc31)OC(=O)CC2c1ccc(F)cc1 (stereo not given)	-1.2
O=c1ccc2c(-c3ccccc3)c3ccc(O)cc3oc-2c1	3.1*
CCc1ccccc1N1CC(O)=C(c2nc3ccccc3c(=O)[nH]2)C1=N	4.9*
CCN(CC)CCn1c(NCc2ccco2)nc2ccccc21	3.8*
O=[N+]([O-])c1cc(C(F)(F)F)c(Sc2ccccn2)cc1Sc1ccccn1	1.2
COC(=O)C1=C(C)NC2=C(C(=O)c3ccccc32)C1c1cccs1 (stereo not given)	-6.3
Cc1ccc(F)cc1NC(=O)Nc1cc(C(C)(C)C)on1	0.14
Nc1nc2ccccc2n1CCOc1ccc(Br)cc1	2.5
Cn1c(=O)c2c(nc(Sc3nnc(N)s3)n2C)n(C)c1=O	3.1*
CC1=NC(=O)CN1c1ccc(N)cc1	4*
Cc1ccc(C(C)(SCC(=O)O)SCC(=O)O)cc1	-0.53
CN1CCN(C(=O)N2c3ccccc3Sc3ccccc32)CC1	3.4*
SMILES	Dicer processing
CCOC(=O)/C(N=Nc1ccc(F)cc1F)=C(\C)O	0.61
CNC(=S)NNC(=O)CSc1nnc(-c2ccc(C(C)(C)C)cc2)n1CCCOC	-0.65
Cc1ccc(CNc2ccc(N3CCOCC3)cc2)s1	4*
O=C(Nc1cccc2[nH]ccc12)c1cccc(C(F)(F)F)c1	2.1
CCOC(=O)c1cc(C)nc(Sc2ccccc2Cl)n1	-1.8
CSc1ccccc1NC1=NS(=O)(=O)c2ccccc21	-0.02
COc1nccc(C(F)(F)F)c1C(=O)NCc1c(Cl)cc(Cl)cc1Cl	-0.34
CCOC(=O)c1c(NC(=O)c2ccco2)sc2c1CCC(C(C)(C)C)C2 (stereo not given)	0.15
Cc1nnc(N2C(=O)C(O)=C(C(=O)c3ccco3)C2c2ccccc2)s1 (stereo not given)	1.2
CSc1nc(C)nc(N/C=C(\C#N)C(=O)C2CC2)n1	0.04
CN(C)S(=O)(=O)c1ccc2c(c1)oc(=O)c1cc(S(=O)(=O)N(C)C)ccc12	-0.56
COc1cc(C(=O)NNS(=O)(=O)c2ccccc2C)c(-n2c(C)ccc2C)cc1OC	-0.67
O=S(=O)(c1ccc(-n2cccn2)cc1)N(Cc1ccccn1)Cc1ccccn1	-0.49
C=CCN1C(=O)C2(/C(=C(/O)c3ccccc3)C(=O)C(=O)N2CCN2CCOCC2)c2ccccc21 (stereo not given)	1.5
CSc1c(C#N)c(-c2cccs2)nn1C(=O)C(Cl)(Cl)Cl	-0.71
CN(Cc1ccccc1)S(=O)(=O)c1ccc(Oc2cccc(Cl)c2C#N)cc1	-0.85
Cc1ccc(C2c3c(oc4ccccc4c3=O)C(=O)N2c2ccc(C)cn2)cc1 (stereo not given)	4.2*
CN(Cc1ccccc1)S(=O)(=O)Cc1ccccc1	0.64
CCOC(CC(=O)NNC(=O)c1ccc(Cl)cc1)OCC	-2.5
CC1CC(C(=O)O)C(C(=O)O)CC1C (stereo not given)	0.23
COC(=O)C1C(c2ccccc2)C(C(=O)OC)S(=O)(=O)CS1(=O)=O (stereo not given)	1.5
Cc1ccc(S(=O)(=O)NCc2cccnc2)c(C)c1	1.2
COc1c(Br)cc([N+](=O)[O-])c(OC)c1C(=O)NC(=O)Nc1cc(C(F)(F)F)cc(C(F)(F)F)c1	4.2*
Cn1c(=O)c2c(nc(Oc3ccc(Br)cc3Br)n2Cc2ccccc2)n(C)c1=O	-0.77
CC1CCC2C(=O)N(c3ccc(N4C(=O)C5CCC(C)CC5C4=O)cc3)C(=O)C2C1 (stereo not given)	2.8
SMILES	Dicer processing
CCCn1c(SCCO)nc2ccccc21	0.15
C=CCOC(=O)C1=C(C)NC2=C(C(=O)CC(C)(C)C2)C1c1ccc(OC(C)=O)cc1 (stereo not given)	-0.25
Cc1cc2cc3c(=O)n(C)c(=O)n(C)c3nc2cc1C	0.47
O=C(O)CCC(=O)Nc1ccc(C(=O)O)c(O)c1	6.1*
CCN1C(=O)C2(/C(=C(/O)c3ccc(C)cc3)C(=O)C(=O)N2CCOC)c2ccccc21 (stereo not given)	2.5
CCCCOC(=O)Oc1ccc2c(=O)c(Oc3ccc(C)cc3)coc2c1	3.5*
COCCN1C(=O)c2oc3cc(C)c(C)cc3c(=O)c2C1c1ccc(F)cc1 (stereo not given)	0.53
Cc1ccc(CSC2=NCCCN2)cc1	1.1
CCc1nc(-c2cc3ccccc3[nH]c2=O)no1	-0.04
Cn1c(=O)c2c(nc(NCCc3ccccc3)n2C)n(C)c1=O	1.1
